According to article PMC4336329 (PLoS ONE, 2015):
The whole screen tested about 310,000 compounds, of which about 14,000 (4.5%) showed an effect of 50% or more. Effects have a minus sign here. The full list was thinned out, with strong results kept by preference.

What follows are compounds tested against human ether-à-go-go-related gene (hERG) potassium channel (human, UniProt Q12809) (assay: primary screen, population patch clamp on CHO cells stably expressing hERG; higher = less effect of the substance).
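Note: peak tail current of the secondary pulse compared with the same well before compound.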

human ether-à-go-go-related gene (hERG) potassium channel, sequence (Q12809 whole entry, looked up): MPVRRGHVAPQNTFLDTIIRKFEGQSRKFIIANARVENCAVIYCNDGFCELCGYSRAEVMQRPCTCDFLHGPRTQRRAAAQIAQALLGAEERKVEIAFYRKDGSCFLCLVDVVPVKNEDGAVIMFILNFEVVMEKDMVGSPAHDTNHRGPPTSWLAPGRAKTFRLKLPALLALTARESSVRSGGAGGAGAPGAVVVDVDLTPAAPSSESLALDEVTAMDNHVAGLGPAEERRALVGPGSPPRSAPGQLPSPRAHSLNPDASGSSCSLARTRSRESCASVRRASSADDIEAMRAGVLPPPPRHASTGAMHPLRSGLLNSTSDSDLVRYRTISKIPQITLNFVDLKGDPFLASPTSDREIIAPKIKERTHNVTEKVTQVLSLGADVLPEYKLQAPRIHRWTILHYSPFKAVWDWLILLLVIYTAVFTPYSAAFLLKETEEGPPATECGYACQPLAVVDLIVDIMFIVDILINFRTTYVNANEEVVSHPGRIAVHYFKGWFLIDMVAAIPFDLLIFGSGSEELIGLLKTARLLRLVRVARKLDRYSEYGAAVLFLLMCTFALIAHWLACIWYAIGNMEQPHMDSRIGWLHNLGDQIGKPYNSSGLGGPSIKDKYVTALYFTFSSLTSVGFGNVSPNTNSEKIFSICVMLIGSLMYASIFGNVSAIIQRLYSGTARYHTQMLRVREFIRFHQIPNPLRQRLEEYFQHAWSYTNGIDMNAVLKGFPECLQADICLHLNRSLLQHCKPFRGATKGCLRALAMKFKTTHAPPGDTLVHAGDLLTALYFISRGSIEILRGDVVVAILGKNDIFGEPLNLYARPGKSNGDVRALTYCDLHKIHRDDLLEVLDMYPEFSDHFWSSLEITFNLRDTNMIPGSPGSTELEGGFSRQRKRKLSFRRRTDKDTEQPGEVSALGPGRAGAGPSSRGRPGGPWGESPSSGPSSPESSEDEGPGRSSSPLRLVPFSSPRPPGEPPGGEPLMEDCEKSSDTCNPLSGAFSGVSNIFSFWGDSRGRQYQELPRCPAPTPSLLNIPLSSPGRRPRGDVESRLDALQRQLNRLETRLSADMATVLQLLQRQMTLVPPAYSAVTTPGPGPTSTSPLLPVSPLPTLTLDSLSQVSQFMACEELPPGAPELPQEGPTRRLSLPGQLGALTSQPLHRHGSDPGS

| SMILES | hERG current change (%, negative = inhibition) at 10uM [%] |
| --- | --- |
| CC1CCN(C(=O)c2nc[nH]c2C(=O)OCCNC(=O)OC(C)(C)C)CC1 | 4.23 |
| COc1cc2nc(CN3CCN(S(=O)(=O)c4ccc(Cl)cc4)CC3)[nH]c(=O)c2cc1OC | -58.2 |
| Cc1cccc(C(=O)NCC(=O)N2CCC2)c1 | 2.59 |
| O=C1CC(N2CCC(n3c(=O)[nH]c4ccccc43)CC2)C(=O)N1Cc1ccccc1 (stereo not shown) | -21.4 |
| CCN1CCN(C(c2cccnc2)c2cc(Cl)c3cccnc3c2O)CC1 (stereo not shown) | -72.4 |
| CCOC(=O)N1CCN(S(=O)(=O)c2ccc(Br)s2)CC1 | -9.22 |
| O=C(Nc1ccc(Br)cc1)N1CCCC(O)C1 (stereo not shown) | 6.54 |
| CSc1ccc(C(=O)C2CCCN(C(=O)c3cc(C)n(C)n3)C2)cc1 (stereo not shown) | -7.88 |
| COC(=O)C1=C(C)N(c2ccc(C(=O)OC)cc2)C(=O)C1 | 22.3 |
| O=C(OCC(O)COc1ccccc1)c1ccc([N+](=O)[O-])cc1 (stereo not shown) | -7.79 |
| C=CCNC(=O)C1CCCN(S(=O)(=O)c2ccc(-n3cnnn3)cc2)C1 (stereo not shown) | -27.5 |
| CC(C)(C)c1ccc(OCC(O)CN2CCc3ccccc3C2)cc1.Cl (stereo not shown) | -50.3 |
| Cc1cccc(NC(=O)Nc2ccc(Cl)c(Cl)c2)n1 | 9.38 |
| O=C(COC(=O)c1cc([N+](=O)[O-])ccc1N1CCOCC1)Nc1cc(F)ccc1F | -49.8 |
| CN(CC(O)COc1ccc(OCC(O)CN(C)C2CCCCC2)cc1)C1CCCCC1 (stereo not shown) | 8.06 |
| COc1cccc(-c2nc(CS(=O)(=O)CC(=O)NCCCN3CCN(C)CC3)c(C)o2)c1 | 3.5 |
| Cc1ccc(S(=O)(=O)N2CCCCC2)c2nsnc12 | -54.9 |
| CCOC(=O)C1CCCN(C(=O)c2cc(CN3C(=O)c4ccccc4C3=O)ccc2OC)C1 (stereo not shown) | -9.55 |
| CN(CC(O)CN)CC(O)CN1CCCCC1.Cl (stereo not shown) | 4.64 |
| O=C(Cn1nnc(-c2ccccc2)n1)c1ccccc1 | 7.22 |
| CC1CCN(C(=S)NCCc2ccccc2)CC1 | -15.2 |
| CCOc1cc(N2CCOCC2)c(OCC)cc1NC(=O)CN1C(=O)NC(Cc2ccccc2)C1=O (stereo not shown) | -25.5 |
| O=C(Nc1cccc(O)c1)c1noc2c1CCCCC2 | -8.56 |
| CCOC(=O)c1c(NC(=O)CN2CCCCC2)sc2c1CCN(C(=O)OCC)C2 | -10.9 |
| CC(C)OC(=O)c1c(N)n(CC2CCCO2)c2nc3ccccc3nc12 (stereo not shown) | -29.3 |
| COc1ccccc1CNC(=O)CCC(=O)n1ncc2cc(C)ccc21 | 0.647 |

| SMILES | hERG current change (%, negative = inhibition) at 10uM [%] |
| --- | --- |
| CCOC(=O)N1CCN(C(=O)c2cc3cc(Br)ccc3oc2=O)CC1 | -17.7 |
| C[C@H](NC(=O)c1nc[nH]c1C(=O)N(C)Cc1ccccc1)C(=O)OC(C)(C)C | 5.67 |
| CCOC(=O)c1cnc2ccccc2c1NCCO | -34.8 |
| Cc1occc1C(=O)NNC(=S)NCc1ccccc1 | 6.47 |
| Cc1ccc(OCC(O)CN2CCOCC2)c(C)c1.Cl (stereo not shown) | 20.2 |
| O=C(CNS(=O)(=O)c1ccc(Cl)cc1)NNC(=O)c1cccnc1 | 20.7 |
| Clc1ccc(SCc2nc3ccccc3[nH]2)cc1 | -11.2 |
| O=C(c1ccc(Br)cc1)N1CCC(C(=O)N2CCN(c3ccccc3)CC2)CC1 | -68.5 |
| CN(C)c1ccc(C(CNS(=O)(=O)c2ccc([N+](=O)[O-])cc2)N2CCCC2)cc1 (stereo not shown) | -47.2 |
| Cc1ccc(Nc2ncc(C(=O)NCCCN3CCN(C)CC3)c3ccccc23)cc1Cl | -61.1 |
| c1coc(-c2nc3c4c5c(sc4ncn3n2)CCCC5)c1 | 10.6 |
| O=C(c1ccccc1[N+](=O)[O-])N1CCC(Cc2ccccc2)CC1 | -19 |
| CN1CCN(C(=O)C2CCCN(c3ncnc4c3nc3n4CCCCC3)C2)CC1 (stereo not shown) | 1.36 |
| CCN1CCCC1Cn1cnc2c([nH]c3ccc(Cl)cc32)c1=O (stereo not shown) | -76.5 |
| CCO[C@H]1OC(C(=O)Nc2ccccc2)=C[C@@H](c2cn(C(C)=O)c3ccccc23)[C@@H]1CCCO | -62.5 |
| COc1cccc(NC(=S)N(CCCN2CCOCC2)Cc2cn(C)c3ccccc23)c1 | -10.7 |
| Cc1ccccc1NC(=S)N(CCN(C)C)C(C)c1ccccn1 (stereo not shown) | -8.78 |
| CCN(c1ccccc1)S(=O)(=O)c1ccc(C(=O)N(CCN(C)C)c2nc3c(F)cc(F)cc3s2)cc1.Cl | -54.7 |
| O=C1C2ON(c3ccccc3)C(c3cccnc3)C2C(=O)N1c1ccccc1 (stereo not shown) | 18.1 |
| COC(=O)c1ccsc1NC(=O)CN1CCN(c2ncccn2)CC1 | -1.35 |
| Cc1cccc(C)c1OCC(=O)N1CC2(C)CC1CC(C)(C)C2 (stereo not shown) | -7.94 |
| COC(=O)c1[nH]c2ccccc2c1NC(=O)CN1CCN(c2cccc(Cl)c2)CC1 | 6.84 |
| CCOP(=O)(CC(C(C)=O)C(O)c1ccccc1)OCC (stereo not shown) | 11.3 |
| CCCCCCN=C(C)c1ccccc1O | 20.2 |
| O=C(CSc1nc2ccccc2nc1SCC(=O)N1CCOCC1)N1CCOCC1 | -5.85 |
| COCCNc1ccc([N+](=O)[O-])cc1C(=O)Nc1cccc(C)n1 | -62.7 |
